# Only some compounds are listed: those with a hit (about 1.6% of all), similar ones and a draw of the others.
# Sa ugtP lethal: growth inhibition of ugtP-null S. aureus, primary screen, RN4220 ugtP deletion, OD600 | 16 h | growth inhibition, % (no concentration beside the values) | 0.54% of 330,000 active | AID 1259309, 2017; in the data active = growth inhibition above about 68%;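 note: plate controls were untreated wells for no effect and antibiotic for full effect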
# BJeLR viability: MLPCN primary cell-based screen for lethality selective to Ras in HRASV12 cells; AID 1554, 2009; BJeLR (HRASV12) viability, CellTiter-Glo ATP luminescence, 48 h; inhibition, % (concentration not given with the values); 0.17% of 300,000 active; in the data active = inhibition above about 50%
# CCHF vOTU inh-1: CCHFV vOTU protease inhibitors, primary screen, biochemical, Pep-AMC substrate, fluorescence; inhibition, % at 11.5 µM; Crimean-Congo hemorrhagic fever virus L polyprotein viral ovarian tumor (vOTU) protease …; 0.55% of 370,000 active; note: 0% = vehicle wells with enzyme and 100% = no enzyme wells
# Sa RN4220 lethal: growth inhibition of S. aureus RN4220, primary screen, OD600; 0.33% of 330,000 active; 16 h; AID 1259311, 2017; inhibition, % (concentration not given with the values); in the data active = inhibition above about 85%;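 note: plate controls were untreated cells for no effect and reference antibiotic for full effect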
# PfHsp40 rescue: rescue of yeast from PfHsp40 toxicity, primary screen, S. cerevisiae, ATP luminescence; S. cerevisiae expressing PfHsp40, growth rescue; growth rescue, % at 12.5 µM; AID 504582, 2011; 0.68% of 340,000 active; in the data active = growth rescue above about 28%, passing the limit was not always enough;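 note: yeast W303a lacking pdr1 and pdr3 grown in galactose medium; growth measured after three days at 30 °C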
# CCHF vOTU inh-2: CCHFV vOTU protease inhibitors, confirmation, biochemical, Pep-AMC substrate, fluorescence. shares compounds with CCHF vOTU inh-1. Recombinant CCHFV vOTU. inhibition, % at 11.5 µM. 17% of 1,900 active. AID 686976, 2013
# The depositor's hits bear a star; u = inconclusive; x = no result given. Cut-off read from the data, not from the text of the source, unless noted: active = inhibition above about 30%; inactive = the rest.
SMILES,Sa ugtP lethal,BJeLR viability,CCHF vOTU inh-1,Sa RN4220 lethal,PfHsp40 rescue,CCHF vOTU inh-2
CC(=O)n1cc(C=NNC(N)=S)c2ccccc21,-0.5,x,x,4.8,x,x
O=C(NN=CC1CC=CCC1)c1ccc(Br)o1 (stereo not drawn),3.1,x,x,3.9,x,x
CC(=NNC(N)=O)C1CC(CC(C)C)C(=O)O1 (stereo not drawn),10.6,x,x,7.6,x,x
Cc1ccc2c(c1)c1c(n2CC(O)CNC2CCCCC2)CCCC1 (stereo not drawn),5.2,8.8,64.5*,-10.5,0.7,-11.6
COc1ccccc1C(=O)N1CCCC(C)(C(=O)NS(=O)(=O)C2CC2)C1 (stereo not drawn),x,x,30.1*,x,x,-18.0
Cc1ccc(CN2C(CC3CCCCC3)COCCS2(=O)=O)cc1 (stereo not drawn),15.3,x,x,5.8,x,x
CCCCN1CC(=O)N2C(c3ccc(Cl)cc3)C3C(=O)N(CC)C(=O)C3[C@]2(Cc2ccccc2)C1=O (stereo partly drawn),2.2,x,x,4.8,x,x
C=CCc1ccc(OCCCNCc2ccccc2)c(OC)c1,-5.8,0.3,30.9*,-0.2,1.1,-5.3
O=[N+]([O-])c1cccc2ccc(/C=C/c3cccc(Br)c3)nc12,-14.8,-10.4,30.9*,-8.2,-0.9,-12.0
CCN(c1ccccc1)c1nc(=O)c2cccnc2s1,11.7,4.0,5.3,4.1,1.0,x
Cc1c(Cl)cnc(NC(=O)COC(=O)c2ccc([N+](=O)[O-])s2)c1Cl,-3.6,-7.2,74.0*,11.8,0.4,73.8*
CC(C)C1S/C(=N/N=C/c2cccs2)NC1=O (stereo not drawn),x,4.6,34.8*,x,-0.8,-8.4
C=CCn1c2ccccc2c2nnc(SCCCn3c(=O)[nH]c4ccccc43)nc21,8.7,x,30.9*,14.3,4.3,-4.1
COC(=O)C1=C(c2cc3ccccc3s2)CC2CCC1N2C(=O)NC1CC1 (stereo not drawn),-6.9,x,x,4.7,x,x
COc1cc(CNC(=O)Nc2nc(C(N)Cc3ccc(C(F)(F)F)cc3)cs2)cc(OC)c1OC (stereo not drawn),x,x,30.6*,x,x,-19.4
CN(C)c1ccc(N=Cc2cccn2C)cc1,x,-0.7,42.1*,x,-0.6,-12.6
CC(C)C(CO)N(Cc1cccc(F)c1)c1nc(Nc2cccc(Cl)c2)c2ncn(C(C)C)c2n1 (stereo not drawn),7.1,x,x,-3.8,x,x
Cc1nnc(NN=Cc2ccccc2C(F)(F)F)n1N,0.7,x,x,4.3,x,x
CCOc1ccc(C=NNC(=O)c2c(C)n(C)c3ccc(OC)cc23)cc1,13.8,x,x,1.1,x,x
O=C(Nc1ccc2c(c1)OCCO2)c1cccc(Cl)c1,3.8,-11.4,-4.9,2.7,5.1,x
CCCCC(=O)NC(c1ccc(N(C)C)cc1)c1ccc2cccnc2c1O (stereo not drawn),x,57.1*,-4.0,x,508.7*,x
COCCn1c(SCC(=O)NN2C(=O)NC(C)(c3ccccc3)C2=O)nnc1-c1ccncc1 (stereo not drawn),3.2,x,34.8*,2.8,-0.8,-21.0
Cc1cccc(C)c1NC(=O)C1(C)CSCC(=O)N1CCOc1ccccc1 (stereo not drawn),x,x,30.6*,x,x,3.9
Cc1cc(C(=O)NN=Cc2cccc([N+](=O)[O-])c2)c(C)n1-c1ccccc1,-7.2,x,x,-3.2,x,x
CCOC(=O)C1CCCN(C2=C(NS(=O)(=O)c3ccc(Br)cc3)C(=O)c3ccccc3C2=O)C1 (stereo not drawn),-2.8,-1.9,76.2*,38.9,3.8,12.9
SMILES,Sa ugtP lethal,BJeLR viability,CCHF vOTU inh-1,Sa RN4220 lethal,PfHsp40 rescue,CCHF vOTU inh-2
OCC(O)C=NNc1nc(Nc2ccccc2)nc(Nc2ccccc2)n1 (stereo not drawn),-3.5,x,x,8.8,x,x
c1ccc(Nc2scc(-c3ccccc3)[n+]2Cc2ccco2)cc1,22.4,6.7,-2.0,-6.5,-0.5,x
COc1cccc(-c2cc(C(F)(F)F)nc(-n3cncn3)n2)c1,3.3,-6.9,-8.5,6.6,-1.5,x
Cn1c(/C=C/c2ccc([N+](=O)[O-])o2)nc2ccccc2c1=O,96.6*,81.9*,x,99.0*,0.4,x
CC(=C(C#N)C(=O)NCc1ccccc1)N(C)C,-1.9,x,x,5.0,x,x
CCCCCCCCN1C(=O)[C@H](CC(=O)N2CCOCC2)C[C@@]2(C(=O)OCC)CCCC=C12,x,x,22.5,x,x,x
COc1cccc(C(=O)NN=c2oc3c(OC)cccc3cc2C(=O)NCc2ccccc2)c1,1.1,x,x,5.4,x,x
Cc1cc(C(=O)N/N=C/c2ccc([N+](=O)[O-])s2)c2ccccc2n1,x,-13.6,30.5*,x,-0.8,-6.5
CCOC(=O)C(C#N)=NNc1ccccc1C#N,-0.4,x,x,3.8,x,x
CC1CN(S(=O)(=O)c2ccc(C(=O)Nc3nnc(-c4ccccn4)o3)cc2)CC(C)O1 (stereo not drawn),-4.9,2.4,5.7,7.5,1.2,x
CC(C)CN1CCC(=O)N(C(CSc2ccccc2)Cc2ccccc2)CC1 (stereo not drawn),4.1,x,x,5.0,x,x
CSc1ccc(C=NNC(=O)c2ccc(C)c(C)c2)cc1,-10.1,x,x,-4.2,x,x
Cc1ccc(C(=O)O)cc1NC(=S)NC(=O)c1ccc(-c2ccccc2)cc1,2.6,9.3,4.3,20.3,113.0*,x
Cc1ccn(C(C)CC(=O)N2CCc3ccccc32)n1 (stereo not drawn),2.2,1.6,-5.7,4.0,-2.1,x
COC(=O)c1sc(N2C(=O)C(O)=C(C(=O)c3ccc(C)o3)C2c2ccc([N+](=O)[O-])cc2)nc1C (stereo not drawn),5.4,-5.5,31.4*,5.1,-2.0,-1.4
COc1ccccc1C=NNC1=NCCCCC1,2.9,x,x,5.1,x,x
CC(C)CCCCCCNC(=S)Nc1ccc(S(=O)(=O)N2CCOCC2)cc1,-8.1,3.1,31.0*,12.6,2.1,10.9
COc1ccc(C=NN(C)C2=NS(=O)(=O)c3ccccc32)cc1OC,1.3,x,x,1.6,x,x
O=C(NCc1cccs1)C1Cc2c(-c3ccccc3Oc3ccccc3)ccnc2O1 (stereo not drawn),x,x,8.5,x,x,x
CCOC(=O)/C=C(\C)Sc1cc(O)c2ccccc2c1O,93.1*,x,111.3*,96.5*,u,98.0*
O=C1Nc2ccccc2N=C(c2ccc3c(c2)OCO3)C1N(C(=O)c1ccc2ccccc2c1)C1CC1 (stereo not drawn),x,x,32.0*,x,x,-4.8
O=C(NCc1nc(-c2ccc(C(F)(F)F)cc2)no1)Nc1ccc(F)cc1F,-6.1,-1.0,-4.9,-2.1,-0.6,x
CNC1=C(N(C(C)=O)c2ccc(Br)cc2)C(=O)c2ccccc2C1=O,13.3,51.0*,93.5*,24.1,76.8*,72.5*
CCCCCCCCN1C(=O)[C@H](CC(=O)NCc2ccccc2)C[C@@]2(C(=O)OCC)CCCC=C12,x,x,32.6*,x,x,5.4
Nc1nc(N)nc(-c2cc(O)ccc2O)n1,x,x,29.0,x,-1.8,x

# Compound activity deposited in PubChem BioAssay by several laboratories.
